# Reference: PubChem BioAssay (NCATS)
# Results filed as inconclusive are left out. Activity calls are given as the source filed them. Unless noted, the call rests on the fitted dose curve; in most records, active means well fitted curve in the direction sought with a large enough effect; inconclusive means small, poorly fitted or top-dose-only effect, or another doubt; inactive means no such curve, though single readings can be large; an effect the other way counts as inactive or inconclusive.
# Key:
# [1] = molecular target: ATP-dependent 6-phosphofructokinase (Trypanosoma brucei brucei) (UniProt O15648); experiment: qHTS Assay to Find Inhibitors of T. brucei phosphofructokinase: hit validation (AID 492961);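 further: luminescence reports ADP formed as PFK phosphorylates fructose-6-phosphate with ATP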
# Procedure, shortened: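 In this biochemical qHTS validation, titrated compounds were tested against 1.25 nM PFK with 0.1 mM ATP and 0.5 mM F6P. Percent activity came from controls lacking or containing enzyme.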
# [2] = molecular target: Ubiquitin carboxyl-terminal hydrolase 1 (Homo sapiens) (UniProt O94782); experiment: Inhibitors of USP1/UAF1: Pilot qHTS (AID 504865);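 further: rhodamine fluorescence freed from ubiquitin-rhodamine substrate followed over time; top concentration of the series differs between compounds; nearly all actives have a fitted effect of over 35% in size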
# Procedure, shortened: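 Enzyme-free wells gave the negative control, while test wells held 1nM USP1/UAF1 preincubated with compound for 15 min at room temperature. Ub-Rho at 150nM final started the reaction, and fluorescence at 480/540 nm was recorded kinetically.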
# [3] = molecular target: Luciferin 4-monooxygenase (Photinus pyralis) (UniProt P08659); experiment: Biochemical firefly luciferase enzyme assay for NPC (AID 624030);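 further: purified P. pyralis luciferase at 10 nM with luciferin and ATP substrate; nearly all actives have a fitted effect of over 70% in size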
# Procedure, shortened: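 Direct inhibition of firefly luciferase enzyme (10 nM final, 50 mM Tris Acetate) assessed by luminescence within 5 minutes. Percent activity scaled between DMSO and PTC124 positive control, with concentration-effect curves classified by fit quality and response.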
# [4] = S16 Schwann cell viability assay (CellTiter-Glo assay) (AID 624031);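 further: cellular ATP luminescence as a viability measure; nearly all actives have a fitted effect of over 70% in size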
# Procedure, shortened: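 This viability control uses native rat S16 Schwann cells grown in DMEM plus 10% FBS. After a 24 h compound treatment at 37 °C, CellTiter-Glo luminescence reports ATP content, scaled against DMSO-treated and cell-free wells.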
# [5] = S16 Schwann cell PMP22 intronic element beta-lactamase assay (AID 624044; calls by dose curve; further: nearly all actives have a fitted effect of over 15% in size); conditions: S16 rat Schwann cells, PMP22 element beta-lactamase FRET, 24 h; ratio activity, negative = inhibition: at 38.3 µM (top of the series) unless noted
# Procedure, shortened: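 Rat S16 Schwann cells with beta-Lac driven by a PMP22 intronic element, compound-treated 24 h at 37 °C. LiveBLAzer FRET B/G read: 460 nm normalized to potassium clavulanate vs DMSO; 535 nm FRET as viability; concentration-effect curves classified.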
# [6] = molecular target: Cytochrome P450 2D6 (Homo sapiens) (UniProt P10635); experiment: Cytochrome P450 family 2 subfamily D member 6 (CYP2D6) small molecule antagonists: luciferase biochemical (cell-free) qHTS assay (AID 1645840; active means well fitted curve in the direction sought with a large enough effect in the repeat runs; an effect the other way counts as inactive or inconclusive; further: nearly all actives have a fitted effect of over 55% in size)
# Procedure, shortened: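 P450-Glo luminescent screen: recombinant CYP2D6 enzyme–proluciferin substrate mix preincubated with compound 10 min at room temperature, then NADPH regeneration added for 1 h at room temperature. Detection reagent added for 20 min; luciferin light read as relative luminescence units.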
# [7] = molecular target: Cytochrome P450 3A4 (Homo sapiens) (UniProt P08684); experiment: Cytochrome P450 family 3 subfamily A member 4 (CYP3A4) small molecule antagonists: luciferase qHTS assay (AID 1645841; active means well fitted curve in the direction sought with a large enough effect in the repeat runs; an effect the other way counts as inactive or inconclusive; further: nearly all actives have a fitted effect of over 45% in size)
# Procedure, shortened: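 Luminescent CYP3A4 activity readout: compounds plus enzyme-substrate mix 10 min at room temperature, reaction started with NADPH regenerating system for 1 h, stopped with detection reagent, read after 20 min. Ketoconazole served as control.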
# [8] = molecular target: Cytochrome P450 2C9 (Homo sapiens) (UniProt P11712); experiment: Cytochrome P450 family 2 subfamily C member 9 (CYP2C9) small molecule antagonists: luciferase biochemical (cell-free) qHTS assay (AID 1645842; active means well fitted curve in the direction sought with a large enough effect in the repeat runs; an effect the other way counts as inactive or inconclusive; further: nearly all actives have a fitted effect of over 55% in size)
# Procedure, shortened: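 Luminescence, after 20 min with luciferin detection reagent, reflected CYP2C9 turnover during a 1 h NADPH-driven reaction at 37C. Enzyme-substrate mix contained 0.4% bovine serum albumin and was preincubated with compound 10 min at room temperature.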
# [9] = qHTS profiling for inhibitors of Plasmodium falciparum proliferation (AID 504749); further: potency means the concentration at half of the fitted maximal effect; nearly all actives have a fitted effect of over 60% in size; conditions: P. falciparum in erythrocytes, SYBR Green DNA, 72 h
# Procedure, shortened: (§1)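 Three-day growth assay of blood-stage parasites in erythrocytes (0.3% parasitemia, 2.5% hematocrit) at 37 C, 5% CO2, quantified by SYBR Green DNA staining after overnight detergent lysis.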
# [10] = test system: 3D7; experiment: as above; conditions: P. falciparum in erythrocytes, SYBR Green DNA, 72 h; series mostly up to 28.7 µM
# Procedure, shortened: as §1
# [11] = test system: 7G8; experiment: as above; conditions: P. falciparum in erythrocytes, SYBR Green DNA, 72 h; series mostly up to 12.8 µM
# Procedure, shortened: as §1
# [12] = test system: AA1029; experiment: as above; conditions: P. falciparum in erythrocytes, SYBR Green DNA, 72 h; series mostly up to 28.7 µM
# Procedure, shortened: as §1
# [13] = test system: AS120; experiment: as above; conditions: P. falciparum in erythrocytes, SYBR Green DNA, 72 h; series mostly up to 28.7 µM
# Procedure, shortened: as §1
# [14] = test system: ATS189; experiment: as above; conditions: P. falciparum in erythrocytes, SYBR Green DNA, 72 h; series mostly up to 28.7 µM
# Procedure, shortened: as §1
# [15] = test system: ATS95; experiment: as above; conditions: P. falciparum in erythrocytes, SYBR Green DNA, 72 h; series mostly up to 28.7 µM
# Procedure, shortened: as §1
# [16] = test system: C2A; experiment: as above; conditions: P. falciparum in erythrocytes, SYBR Green DNA, 72 h; series mostly up to 28.7 µM
# Procedure, shortened: as §1
# [17] = test system: CP191; experiment: as above; conditions: P. falciparum in erythrocytes, SYBR Green DNA, 72 h; series mostly up to 28.7 µM
# Procedure, shortened: as §1
# [18] = test system: CP192; experiment: as above; conditions: P. falciparum in erythrocytes, SYBR Green DNA, 72 h; series mostly up to 28.7 µM
# Procedure, shortened: as §1
# [19] = test system: CP194; experiment: as above; conditions: P. falciparum in erythrocytes, SYBR Green DNA, 72 h; series mostly up to 28.7 µM
# Procedure, shortened: as §1
# [20] = test system: CP201; experiment: as above; conditions: P. falciparum in erythrocytes, SYBR Green DNA, 72 h; series mostly up to 28.7 µM
# Procedure, shortened: as §1
# [21] = test system: CP203; experiment: as above; conditions: P. falciparum in erythrocytes, SYBR Green DNA, 72 h; series mostly up to 28.7 µM
# Procedure, shortened: as §1
# [22] = test system: CP211; experiment: as above; conditions: P. falciparum in erythrocytes, SYBR Green DNA, 72 h; series mostly up to 28.7 µM
# Procedure, shortened: as §1
# [23] = test system: CP215; experiment: as above; conditions: P. falciparum in erythrocytes, SYBR Green DNA, 72 h; series mostly up to 28.7 µM
# Procedure, shortened: as §1
# [24] = test system: CP217; experiment: as above; conditions: P. falciparum in erythrocytes, SYBR Green DNA, 72 h; series mostly up to 28.7 µM
# Procedure, shortened: as §1
# [25] = test system: CP237; experiment: as above; conditions: P. falciparum in erythrocytes, SYBR Green DNA, 72 h; series mostly up to 28.7 µM
# Procedure, shortened: as §1
# [26] = test system: CP238; experiment: as above; conditions: P. falciparum in erythrocytes, SYBR Green DNA, 72 h; series mostly up to 28.7 µM
# Procedure, shortened: as §1
# [27] = test system: CP247; experiment: as above; conditions: P. falciparum in erythrocytes, SYBR Green DNA, 72 h; series mostly up to 28.7 µM
# Procedure, shortened: as §1
# [28] = test system: CP250; experiment: as above; conditions: P. falciparum in erythrocytes, SYBR Green DNA, 72 h; series mostly up to 12.8 µM
# Procedure, shortened: as §1
# [29] = test system: CP252; experiment: as above; conditions: P. falciparum in erythrocytes, SYBR Green DNA, 72 h; series mostly up to 12.8 µM
# Procedure, shortened: as §1
# [30] = test system: CP256; experiment: as above; conditions: P. falciparum in erythrocytes, SYBR Green DNA, 72 h; series mostly up to 28.7 µM
# Procedure, shortened: as §1
# Chain of Cytochrome P450 2C9 (Homo sapiens) (P11712 whole entry, looked up): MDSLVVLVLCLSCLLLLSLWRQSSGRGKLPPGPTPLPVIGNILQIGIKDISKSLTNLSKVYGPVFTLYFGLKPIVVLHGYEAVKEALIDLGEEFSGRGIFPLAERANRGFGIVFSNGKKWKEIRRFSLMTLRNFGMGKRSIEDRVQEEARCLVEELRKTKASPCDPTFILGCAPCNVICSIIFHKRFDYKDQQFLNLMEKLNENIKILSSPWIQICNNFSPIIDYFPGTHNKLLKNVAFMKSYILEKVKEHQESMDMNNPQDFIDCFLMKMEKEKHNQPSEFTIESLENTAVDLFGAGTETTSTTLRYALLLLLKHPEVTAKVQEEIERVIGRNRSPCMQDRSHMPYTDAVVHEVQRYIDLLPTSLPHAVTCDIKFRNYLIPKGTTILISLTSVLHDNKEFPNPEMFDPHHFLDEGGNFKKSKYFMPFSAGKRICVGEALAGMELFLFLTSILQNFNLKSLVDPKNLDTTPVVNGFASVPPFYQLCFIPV
# Chain of Cytochrome P450 3A4 (Homo sapiens) (P08684 whole entry, looked up): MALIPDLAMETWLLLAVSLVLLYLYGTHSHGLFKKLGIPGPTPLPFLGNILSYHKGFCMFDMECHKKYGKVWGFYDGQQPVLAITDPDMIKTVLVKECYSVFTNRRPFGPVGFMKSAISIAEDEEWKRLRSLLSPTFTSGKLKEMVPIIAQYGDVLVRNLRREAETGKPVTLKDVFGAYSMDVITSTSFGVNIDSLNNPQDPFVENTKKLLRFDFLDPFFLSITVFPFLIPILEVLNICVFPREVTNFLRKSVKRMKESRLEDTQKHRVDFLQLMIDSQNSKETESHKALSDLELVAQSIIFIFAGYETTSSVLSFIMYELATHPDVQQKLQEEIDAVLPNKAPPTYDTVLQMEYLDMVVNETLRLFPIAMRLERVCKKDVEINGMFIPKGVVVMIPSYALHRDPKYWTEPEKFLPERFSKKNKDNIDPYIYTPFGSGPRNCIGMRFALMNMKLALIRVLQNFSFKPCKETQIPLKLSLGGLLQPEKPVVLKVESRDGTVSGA
# Chain of Ubiquitin carboxyl-terminal hydrolase 1 (Homo sapiens) (O94782 whole entry, looked up): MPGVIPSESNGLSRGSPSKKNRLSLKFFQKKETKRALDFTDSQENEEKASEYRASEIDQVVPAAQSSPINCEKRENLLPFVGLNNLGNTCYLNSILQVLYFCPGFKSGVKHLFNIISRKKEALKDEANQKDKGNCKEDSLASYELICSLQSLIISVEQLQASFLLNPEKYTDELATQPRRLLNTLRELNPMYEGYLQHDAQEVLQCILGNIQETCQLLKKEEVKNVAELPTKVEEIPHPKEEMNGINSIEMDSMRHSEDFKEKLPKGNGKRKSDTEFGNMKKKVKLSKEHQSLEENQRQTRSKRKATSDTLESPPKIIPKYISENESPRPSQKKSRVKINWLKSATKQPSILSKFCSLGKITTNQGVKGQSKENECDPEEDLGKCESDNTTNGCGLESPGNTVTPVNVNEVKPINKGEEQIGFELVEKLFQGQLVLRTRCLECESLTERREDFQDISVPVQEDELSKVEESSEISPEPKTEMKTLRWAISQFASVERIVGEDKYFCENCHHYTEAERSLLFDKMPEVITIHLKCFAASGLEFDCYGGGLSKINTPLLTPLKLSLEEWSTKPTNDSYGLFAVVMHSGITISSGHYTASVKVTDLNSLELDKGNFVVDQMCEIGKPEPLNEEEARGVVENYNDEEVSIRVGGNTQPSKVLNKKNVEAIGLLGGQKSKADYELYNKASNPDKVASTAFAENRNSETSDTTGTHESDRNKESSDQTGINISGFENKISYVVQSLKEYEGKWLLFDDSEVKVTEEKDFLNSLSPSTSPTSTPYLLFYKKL
# Chain of ATP-dependent 6-phosphofructokinase (Trypanosoma brucei brucei) (O15648 whole entry, looked up): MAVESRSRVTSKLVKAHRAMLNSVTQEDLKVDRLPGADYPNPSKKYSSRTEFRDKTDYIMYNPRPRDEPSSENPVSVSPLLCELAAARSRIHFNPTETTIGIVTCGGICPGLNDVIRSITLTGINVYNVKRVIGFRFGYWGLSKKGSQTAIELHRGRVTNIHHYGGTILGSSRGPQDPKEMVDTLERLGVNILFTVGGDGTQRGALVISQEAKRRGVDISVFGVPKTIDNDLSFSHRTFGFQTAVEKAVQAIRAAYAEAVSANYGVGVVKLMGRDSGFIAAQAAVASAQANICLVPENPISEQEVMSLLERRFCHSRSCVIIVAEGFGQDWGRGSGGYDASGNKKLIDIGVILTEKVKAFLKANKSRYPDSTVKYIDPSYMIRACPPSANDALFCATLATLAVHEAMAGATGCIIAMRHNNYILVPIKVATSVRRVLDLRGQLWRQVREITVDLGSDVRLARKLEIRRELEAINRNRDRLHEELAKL
# Chain of Cytochrome P450 2D6 (Homo sapiens) (P10635 whole entry, looked up): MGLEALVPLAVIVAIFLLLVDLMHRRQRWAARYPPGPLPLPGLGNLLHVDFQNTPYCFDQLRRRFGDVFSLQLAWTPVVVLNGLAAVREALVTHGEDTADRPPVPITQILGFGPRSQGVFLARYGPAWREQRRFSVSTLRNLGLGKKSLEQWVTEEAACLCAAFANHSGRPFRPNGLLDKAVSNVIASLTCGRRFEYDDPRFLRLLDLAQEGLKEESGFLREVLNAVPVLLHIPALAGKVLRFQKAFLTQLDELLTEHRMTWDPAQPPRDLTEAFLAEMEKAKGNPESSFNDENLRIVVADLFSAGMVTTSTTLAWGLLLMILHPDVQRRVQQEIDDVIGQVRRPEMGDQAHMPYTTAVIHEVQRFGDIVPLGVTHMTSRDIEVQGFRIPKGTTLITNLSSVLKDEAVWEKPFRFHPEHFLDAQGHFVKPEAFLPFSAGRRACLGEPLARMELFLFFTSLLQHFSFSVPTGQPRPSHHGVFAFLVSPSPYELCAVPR
# Chain of Luciferin 4-monooxygenase (Photinus pyralis) (P08659 whole entry, looked up): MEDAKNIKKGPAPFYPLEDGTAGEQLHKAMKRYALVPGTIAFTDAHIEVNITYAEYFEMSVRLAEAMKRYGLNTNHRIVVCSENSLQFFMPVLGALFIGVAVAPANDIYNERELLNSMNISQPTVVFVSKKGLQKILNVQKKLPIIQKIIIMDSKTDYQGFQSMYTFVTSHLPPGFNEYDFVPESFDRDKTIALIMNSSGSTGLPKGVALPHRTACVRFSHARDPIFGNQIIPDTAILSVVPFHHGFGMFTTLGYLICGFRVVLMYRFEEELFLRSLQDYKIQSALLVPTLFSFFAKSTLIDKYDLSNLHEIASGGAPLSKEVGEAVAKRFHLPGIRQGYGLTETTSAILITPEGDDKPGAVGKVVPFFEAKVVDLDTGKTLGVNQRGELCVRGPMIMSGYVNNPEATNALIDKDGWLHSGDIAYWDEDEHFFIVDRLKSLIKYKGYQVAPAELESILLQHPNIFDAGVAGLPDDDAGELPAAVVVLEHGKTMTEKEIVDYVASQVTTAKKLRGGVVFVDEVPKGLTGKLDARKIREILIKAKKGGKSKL
smiles,measurement,setting,value
O=[As]O[As]=O (stereo unspecified),Potency,[1],inactive
same,Potency,[2],inactive
same,Potency,[3],inactive
same,Potency,[4],inactive
same,Potency,[5],inactive
same,Potency,[6],inactive
same,outcome,[7],inactive
same,Potency,[8],inactive
same,Potency,[9]; parasite line A,8.91 µM (active)
same,Potency,[9]; parasite line B,8.91 µM (active)
same,Potency,[10],11.2 µM (active)
same,Potency,[11],3.98 µM (active)
same,Potency,[12],11.2 µM (active)
same,Potency,[13],11.2 µM (active)
same,Potency,[14],8.91 µM (active)
same,Potency,[15],10 µM (active)
same,Potency,[16],12.6 µM (active)
same,Potency,[17],11.2 µM (active)
same,Potency,[18],9.53 µM (active)
same,Potency,[19],13.5 µM (active)
same,Potency,[20],13.5 µM (active)
same,Potency,[21],10.7 µM (active)
same,Potency,[22],12 µM (active)
same,Potency,[23],13.5 µM (active)
same,Potency,[24],7.94 µM (active)
same,Potency,[25],11.2 µM (active)
same,Potency,[26],8.91 µM (active)
same,Potency,[27],7.94 µM (active)
same,Potency,[28],7.94 µM (active)
same,Potency,[29],12.6 µM (active)
same,Potency,[30],8.91 µM (active)
